Out of some 5,500 compounds screened, about 2,000 (36%) were called active. Another 18% or so got no clear call; they are omitted. No stated cut-off is given here; in the data, active means normalized growth mostly below about 0.91 (no sharp cut-off); inconclusive means no clear call, values can overlap the other calls; inactive means mostly above about 0.92. Some of the results follow.
Assay: chemical genetic growth profiling, strain panel (AID 1159580);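 further: tested at 20 µM; growth read once vehicle control cultures reached saturation at 30 °C; 1 = growth at the plate median or of vehicle wells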
Settings: S. cerevisiae deletion strains, growth OD
[1] = locus YDL101C, strain DUN1, stronger effect = lower value
[2] = locus YHR030C, strain SLT2, stronger effect = lower value

Measured: normalized growth

O=C(CSCc1cccc2ccccc12)NNC(=O)c1ccc(F)cc1
inactive: locus YAL013W, strain DEP1, stronger effect = lower value 0.998 | locus YBR229C, strain ROT2, stronger effect = lower value 0.988 | locus YCL061C, strain MRC1, stronger effect = lower value 1 | [1] 1 | locus YDR150W, strain NUM1, stronger effect = lower value 0.979 | locus YEL061C, strain CIN8, stronger effect = lower value 0.992 | locus YGR078C, strain PAC10, stronger effect = lower value 0.993 | [2] 0.93 | locus YHR087W, strain rtc3, stronger effect = lower value 0.98 | locus YJR043C, strain POL32, stronger effect = lower value 0.988 | locus YJR075W, strain HOC1, stronger effect = lower value 0.983 | locus YKL190W, strain CNB1, stronger effect = lower value 0.991 | locus YLR039C, strain RIC1, stronger effect = lower value 0.958 | locus YLR058C, strain SHM2 (second series), stronger effect = lower value 0.982 | locus YLR085C, strain ARP6, stronger effect = lower value 0.978 | locus YLR262C, strain YPT6, stronger effect = lower value 0.919 | locus YML094W, strain GIM5, stronger effect = lower value 1.08 | locus YMR219W, strain ESC1, stronger effect = lower value 0.99 | locus YMR263W, strain SAP30, stronger effect = lower value 0.984 | locus YNL153C, strain GIM3, stronger effect = lower value 0.985 | locus YNL298W, strain CLA4 (second series), stronger effect = lower value 0.949 | locus YNL322C, strain KRE1, stronger effect = lower value 1 | locus YNR030W, strain Alg12, stronger effect = lower value 0.955 | locus YPL055C, strain LGE1, stronger effect = lower value 1 | locus YPL241C, strain CIN2, stronger effect = lower value 0.989 | locus YPR135W, strain CTF4, stronger effect = lower value 1.07

Cc1cccc(NC(=S)NNC(=O)CSCc2cccc3ccccc23)c1
inactive: locus YAR019C, strain CDC15, stronger effect = lower value 0.986 | locus YBL105C, strain PKC1, stronger effect = lower value 0.988 | locus YBR135W, strain CKS1, stronger effect = lower value 0.999 | locus YBR136W, strain MEC1, stronger effect = lower value 0.974 | locus YBR160W, strain CDC28, stronger effect = lower value 1 | locus YDL017W, strain CDC7, stronger effect = lower value 0.987 | locus YDL028C, strain MPS1, stronger effect = lower value 0.984 | [1] 0.975 | locus YDL108W, strain KIN28, stronger effect = lower value 0.982 | locus YDL132W, strain cdc53, stronger effect = lower value 0.989 | locus YDL214C, strain PRR2, stronger effect = lower value 0.904 | locus YDR052C, strain DBF4, stronger effect = lower value 1 | locus YDR054C, strain cdc34, stronger effect = lower value 0.983 | locus YDR226W, strain ADK1, stronger effect = lower value 0.988 | locus YDR477W, strain SNF1, stronger effect = lower value 0.924 | locus YER123W, strain YCK3, stronger effect = lower value 0.851 | locus YER133W, strain GLC7, stronger effect = lower value 0.906 | locus YFL009W, strain cdc4, stronger effect = lower value 0.99 | locus YFL029C, strain CAK1, stronger effect = lower value 0.983 | locus YFR003C, strain YPI1, stronger effect = lower value 0.982 | locus YFR019W, strain FAB1, stronger effect = lower value 0.965 | locus YFR028C, strain CDC14, stronger effect = lower value 0.99 | locus YGR040W, strain KSS1, stronger effect = lower value 0.904 | locus YGR052W, strain FMP48, stronger effect = lower value 0.992 | locus YGR092W, strain DBF2, stronger effect = lower value 0.865 | [2] 0.997 | locus YHR079C, strain IRE1, stronger effect = lower value 0.992 | locus YHR082C, strain KSP1, stronger effect = lower value 0.983 | locus YHR205W, strain SCH9, stronger effect = lower value 0.963 | locus YIL147C, strain SLN1, stronger effect = lower value 0.972 | locus YJL095W, strain BCK1, stronger effect = lower value 0.995 | locus YJL128C, strain PBS2, stronger effect = lower value 0.96 | locus YJL157C, strain FAR1, stronger effect = lower value 0.881 | locus YJR016C, strain ILV3, stronger effect = lower value 0.984 | locus YJR066W, strain TOR1 (second series), stronger effect = lower value 0.866 | locus YJR066W, strain TOR1, stronger effect = lower value 0.981 | locus YKL048C, strain ELM1, stronger effect = lower value 0.991 | locus YKL067W, strain YNK1, stronger effect = lower value 0.914 | locus YKL101W, strain HSL1, stronger effect = lower value 0.929 | locus YKL193C, strain SDS22, stronger effect = lower value 0.989 | locus YKL203C, strain TOR2, stronger effect = lower value 0.989 | locus YLR113W, strain HOG1, stronger effect = lower value 0.962 | locus YLR133W, strain CKI1, stronger effect = lower value 0.948 | locus YLR403W, strain SFP1, stronger effect = lower value 0.909 | locus YML070W, strain DAK1, stronger effect = lower value 0.912 | locus YMR001C, strain CDC5, stronger effect = lower value 0.988 | locus YMR205C, strain PFK2 (second series), stronger effect = lower value 0.943 | locus YMR277W, strain FCP1, stronger effect = lower value 0.988 | locus YNL006W, strain LST8, stronger effect = lower value 0.986 | locus YNL020C, strain ARK1, stronger effect = lower value 0.925 | locus YNL161W, strain CBK1, stronger effect = lower value 0.984 | locus YNL183C, strain NPR1, stronger effect = lower value 0.996 | locus YNL207W, strain RIO2, stronger effect = lower value 0.983 | locus YNL222W, strain SSU72, stronger effect = lower value 0.991 | locus YNL307C, strain MCK1 (second series), stronger effect = lower value 0.922 | locus YOL078W, strain AVO1, stronger effect = lower value 0.988 | locus YOL136C, strain PFK27, stronger effect = lower value 0.925 | locus YOR061W, strain CKA2, stronger effect = lower value 0.904 | locus YOR119C, strain RIO1, stronger effect = lower value 0.965 | locus YOR231W, strain MKK1, stronger effect = lower value 0.982 | locus YOR329C, strain SCD5, stronger effect = lower value 0.981 | locus YPL031C, strain PHO85, stronger effect = lower value 0.904 | locus YPL153C, strain RAD53, stronger effect = lower value 0.91 | locus YPL204W, strain HRR25, stronger effect = lower value 0.914 | locus YPL209C, strain IPL1, stronger effect = lower value 0.983 | locus YPL256C, strain CLN2, stronger effect = lower value 1.01 | locus YPR025C, strain CCL1, stronger effect = lower value 0.99 | locus YPR106W, strain ISR1, stronger effect = lower value 0.99 | locus YPR111W, strain DBF20, stronger effect = lower value 0.99 | strain NNK1, stronger effect = lower value 0.982 | strain TSCII, stronger effect = lower value 0.988

Source: PubChem BioAssay AID1159580 (chemical genetic matrix, 2015)
